We go through 25 compounds from the supplement of paper PMC8285479.

Counter-ions that a name gives are not always drawn. ± gives the standard deviation of the averaged measurements. In all, about 1,900 compounds were measured (“normalised cell viability (NPI; 0 = phenylarsine oxide control, 1 = DMSO control)”: median about 1, lowest 2% from about 0.039 on). The list comes from a sample in which the lowest values are over-represented; it also holds similar structures and randomly drawn compounds.

For the assay, the system named is NCI-H1944. The experiment in a line: normalised cell viability (NPI; 0 = phenylarsine oxide control, 1 = DMSO control) (fraction of DMSO control); NCI-H1944 is a non-small cell lung cancer line; higher = more viable cells (less compound toxicity). Particulars: 6 days.
Where [1] appears, read: glucocorticoid arm: hydrocortisone 2.75 uM co-treatment, compound 1 µM.
[2] abbreviates: glucocorticoid arm: hydrocortisone 2.75 uM co-treatment, compound 5 µM.
Setting [3] is: glucocorticoid arm: hydrocortisone 2.75 uM pre-treated 2 days and continued, compound 1 µM.
[4] abbreviates: glucocorticoid arm: hydrocortisone 2.75 uM pre-treated 2 days and continued, compound 5 µM.
The mark [5] stands for this setting: glucocorticoid arm: vehicle, compound 1 µM.
The mark [6] stands for this setting: glucocorticoid arm: vehicle, compound 5 µM.
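Further: CTB read-out in 384-well plates, triplicate wells, NPI normalised per plate against 1 µM phenylarsine oxide (0) and 0.1% DMSO (1) controls.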

For `O=C(/C=C/c1ccc2ccccc2n1)c1ccncc1`, the normalised cell viability runs as follows: under setting [1], 1.01 ± 0.013; under setting [2], 1.067 ± 0.0058; under setting [3], 1.02 ± 0.01; under setting [4], 1.02 ± 0.015; under setting [5], 1.01; under setting [6], 1.01 ± 0.01.
Turning to `NC(Cc1cccc(-c2ccccc2CP(=O)(O)O)c1)C(=O)O` (stereo not drawn) [Phenylbenzene-omega-phosphono-alpha-amino acid], the normalised cell viability is 0.9963 ± 0.0055 under setting [1]; 1.1 ± 0.021 under setting [2]; 1.06 ± 0.087 under setting [3]; 1.04 ± 0.021 under setting [4]; 1.017 ± 0.0058 under setting [5]; 1.03 ± 0.01 under setting [6].
In the case of `CC(C)(C)c1ccc(S(=O)(=O)/C=C/C#N)cc1`, the normalised cell viability amounted to 0.9913 ± 0.008 under setting [1]; 0.41 ± 0.055 under setting [2]; 0.9847 ± 0.007 under setting [3]; 0.9755 ± 0.0021 under setting [4]; 0.972 ± 0.0092 under setting [5]; 0.00936 ± 0.004 under setting [6].
Take `Cc1ccc(S(=O)(=O)C=CC#N)cc1`: the normalised cell viability is, setting by setting: under setting [1], 0.979 ± 0.013; under setting [2], 0.976 ± 0.0056; under setting [3], 0.9813 ± 0.0023; under setting [4], 0.997 ± 0.023; under setting [5], 0.988 ± 0.011; under setting [6], 0.688 ± 0.081.
Consider `CC(/C=C/c1cccc(Oc2ccc(F)cc2)c1)N(O)C(N)=O` (stereo not given), for which the normalised cell viability was 1.017 ± 0.0058 under setting [1]; 1.07 ± 0.01 under setting [2]; 1.01 ± 0.011 under setting [3]; 1.06 ± 0.014 under setting [4]; 1.02 ± 0.015 under setting [5]; 1.023 ± 0.0058 under setting [6].
Regarding `O=C(O)[C@@H]1C[C@H](C(=O)O)N1` [cis-Azetidine-2,4-dicarboxylic acid], the normalised cell viability under setting [1] was 0.992 ± 0.0044; the normalised cell viability under setting [2] is 0.97 ± 0.015; the normalised cell viability under setting [3] came to 0.997 ± 0.012; the normalised cell viability under setting [4] is 1; the normalised cell viability under setting [5] turned out to be 0.9863 ± 0.0029; the normalised cell viability under setting [6] was determined as 0.976 ± 0.011.
For the compound `OC[C@H]1NC[C@H](O)[C@@H](O)[C@@H]1O` [1-Deoxynojirimycin hydrochloride], the normalised cell viability worked out at 1.01 ± 0.011 under setting [1]; 0.984 ± 0.025 under setting [2]; 0.995 ± 0.015 under setting [3]; 0.969 ± 0.0066 under setting [4]; 1.003 ± 0.0058 under setting [5]; 0.991 ± 0.013 under setting [6].
As for `CN(C)CCC(c1ccc(Cl)cc1)c1ccccn1` (racemic) [(±)-Chlorpheniramine maleate], the normalised cell viability was determined as 0.9833 ± 0.0025 under setting [1]; 0.985 ± 0.018 under setting [2]; 0.9843 ± 0.0078 under setting [3]; 0.991 ± 0.028 under setting [4]; 0.9727 ± 0.0021 under setting [5]; 0.987 ± 0.0069 under setting [6].
For the compound `OC[C@H]1NC[C@@H](O)[C@@H]1O` [1,4-Dideoxy-1,4-imino-D-arabinitol], the normalised cell viability by setting is: under setting [1], 0.9993 ± 0.0011; under setting [2], 0.9807 ± 0.0015; under setting [3], 0.997 ± 0.014; under setting [4], 0.976 ± 0.027; under setting [5], 1.002 ± 0.007; under setting [6], 0.992 ± 0.012.
Regarding `COc1ccc(-c2ccc3ncc4c(c3c2)n(-c2ccc(N3CCNCC3)c(C(F)(F)F)c2)c(=O)n4C)cn1`, the normalised cell viability is, setting by setting: under setting [1], 0.00163 ± 0.00092; under setting [2], 0.000434 ± 0.00018; under setting [3], 0.25 ± 0.021; under setting [4], 0.0016 ± 0.00014; under setting [5], 0.000974 ± 0.00058; under setting [6], 0.000275 ± 0.00038.
Consider `Cn1c(=O)n(-c2ccc(C(C)(C)C#N)cc2)c2c3cc(-c4cnc5ccccc5c4)ccc3ncc21`, for which the normalised cell viability is, setting by setting: under setting [1], 0.421 ± 0.017; under setting [2], 0.496 ± 0.04; under setting [3], 0.629 ± 0.0076; under setting [4], 0.633 ± 0.071; under setting [5], 0.255 ± 0.013; under setting [6], 0.408 ± 0.047.
As for `c1ccc(C2CN3CCSC3=N2)cc1` (single isomer, unassigned; (-)) [(-)-Tetramisole hydrochloride], the normalised cell viability reads like this: under setting [1], 1.017 ± 0.0058; under setting [2], 1.01 ± 0.015; under setting [3], 1.02 ± 0.015; under setting [4], 1.02 ± 0.015; under setting [5], 1.02; under setting [6], 1.02 ± 0.015.
Turning to `O=Nc1c(-c2c(O)[nH]c3cc(Br)ccc23)[nH]c2ccccc12`, the normalised cell viability runs as follows: under setting [1], 1.15 ± 0.01; under setting [2], 1.24 ± 0.032; under setting [3], 1.127 ± 0.011; under setting [4], 1.16 ± 0.031; under setting [5], 1.04 ± 0.01; under setting [6], 1.07 ± 0.01.
In the case of `CCN1CCN(Cc2ccc(Nc3ncc(F)c(-c4cc(F)c5nc(C)n(C(C)C)c5c4)n3)nc2)CC1`, the normalised cell viability reads like this: under setting [1], 0.493 ± 0.041; under setting [2], 0.312 ± 0.06; under setting [3], 0.528 ± 0.03; under setting [4], 0.599 ± 0.14; under setting [5], 0.252 ± 0.028; under setting [6], 0.000109 ± 0.00093.
Take `N=C(NC(=O)c1nc(Cl)c(N)nc1N)Nc1ccccc1` [Phenamil methanesulfonate]: the normalised cell viability came to 1.01 ± 0.011 under setting [1]; 1.04 ± 0.025 under setting [2]; 0.894 ± 0.22 under setting [3]; 1.06 ± 0.025 under setting [4]; 1.007 ± 0.0058 under setting [5]; 0.9977 ± 0.004 under setting [6].
As for `CCCCOc1c(C(=O)c2c(F)cc(C)cc2F)c[nH]c2nncc1-2`, the normalised cell viability runs as follows: under setting [1], 0.91 ± 0.018; under setting [2], 0.988 ± 0.017; under setting [3], 0.9857 ± 0.0032; under setting [4], 1.02 ± 0.022; under setting [5], 0.561 ± 0.04; under setting [6], 0.861 ± 0.018.
As for `CN(C)CCCn1cc(C2=C(c3c[nH]c4ccccc34)C(=O)NC2=O)c2ccccc21`, the normalised cell viability stood at 0.992 ± 0.017 under setting [1]; 1.06 ± 0.011 under setting [2]; 1.01 ± 0.02 under setting [3]; 1.01 ± 0.059 under setting [4]; 1.03 ± 0.011 under setting [5]; 1.05 under setting [6].
For the compound `Cn1cc(C2=C(c3cn(CCCSC(=N)N)c4ccccc34)C(=O)NC2=O)c2ccccc21` [Ro 31-8220 Mesylate], the normalised cell viability was determined as 0.998 ± 0.013 under setting [1]; 0.125 ± 0.013 under setting [2]; 0.973 ± 0.036 under setting [3]; 0.297 ± 0.087 under setting [4]; 1.013 ± 0.0058 under setting [5]; 0.0242 ± 0.0022 under setting [6].
As to `O=Nc1ccc2oc(=O)ccc2c1` [6-Nitroso-1,2-benzopyrone], the normalised cell viability turned out to be 1.02 ± 0.01 under setting [1]; 1.02 ± 0.015 under setting [2]; 1.027 ± 0.0058 under setting [3]; 0.857 ± 0.29 under setting [4]; 1.013 ± 0.0058 under setting [5]; 1.02 ± 0.01 under setting [6].
As for `CN(C)CCC(c1ccc(Br)cc1)c1ccccn1` (single isomer, unassigned; (+)) [(+)-Brompheniramine maleate], the normalised cell viability reads like this: under setting [1], 1.01 ± 0.017; under setting [2], 1.023 ± 0.0058; under setting [3], 1.05 ± 0.04; under setting [4], 1.03 ± 0.021; under setting [5], 1.006 ± 0.0069; under setting [6], 1.02 ± 0.011.
On to `Nc1ncnc2c1ncn2[C@@H]1O[C@H](COP(=O)(O)CP(=O)(O)OP(=O)([O-])O)[C@@H](O)[C@H]1O.[Li+]` [alpha,beta-Methylene adenosine 5'-triphosphate lithium salt], for which the normalised cell viability turned out to be 1.02 ± 0.011 under setting [1]; 1 ± 0.036 under setting [2]; 1.01 ± 0.014 under setting [3]; 0.992 ± 0.013 under setting [4]; 1.005 ± 0.0081 under setting [5]; 1.02 ± 0.021 under setting [6].
On to `Cc1nc(N=Nc2cc(S(=O)(=O)O)c3cc([N+](=O)[O-])cc(S(=O)(=O)O)c3c2)c(COP(=O)(O)O)c(C=O)c1O` [PPNDS tetrasodium], for which the normalised cell viability is 1.001 ± 0.0085 under setting [1]; 1.01 ± 0.037 under setting [2]; 1.013 ± 0.0058 under setting [3]; 0.857 ± 0.27 under setting [4]; 0.9973 ± 0.0021 under setting [5]; 0.999 ± 0.0098 under setting [6].
As for `CC(NC(=O)C(O)c1cc(F)cc(F)c1)C(=O)NC1C(=O)N(C)c2ccccc2-c2ccccc21` (stereo not given), the normalised cell viability came to 0.973 ± 0.013 under setting [1]; 0.995 ± 0.017 under setting [2]; 0.977 ± 0.015 under setting [3]; 1.007 ± 0.0058 under setting [4]; 0.9893 ± 0.0038 under setting [5]; 0.9993 ± 0.0011 under setting [6].
For the compound `CO[C@H](C(=O)[C@@H](O)[C@@H](C)O)[C@@H]1Cc2cc3cc(O[C@H]4C[C@@H](O[C@H]5C[C@@H](O)[C@H](O)[C@@H](C)O5)[C@H](O)[C@@H](C)O4)c(C)c(O)c3c(O)c2C(=O)[C@H]1O[C@H]1C[C@@H](O[C@H]2C[C@@H](O[C@H]3C[C@](C)(O)[C@H](O)[C@@H](C)O3)[C@@H](O)[C@@H](C)O2)[C@H](O)[C@@H](C)O1` [Plicamycin], the normalised cell viability by setting is: under setting [1], 0.0675 ± 0.0023; under setting [2], 0.0276 ± 0.0011; under setting [3], 0.102 ± 0.0097; under setting [4], 0.0631 ± 0.0043; under setting [5], 0.0202 ± 0.0011; under setting [6], 0.011 ± 0.0021.
In the case of `CC1(C2CCCC2)Cc2cc(OCC(=O)O)c(Cl)c(Cl)c2C1=O` (stereo not given), the normalised cell viability is, setting by setting: under setting [1], 0.983 ± 0.014; under setting [2], 0.982 ± 0.037; under setting [3], 0.9883 ± 0.0072; under setting [4], 0.986 ± 0.084; under setting [5], 0.998 ± 0.011; under setting [6], 0.9853 ± 0.0067.
